Over roughly 33,000 sequences, “E-score (-0.5 to 0.5)” has its median near -0.012; the highest 2% begin near 0.27. Only a selection was taken, and the highest values are over-represented in it overall.
target: T1, Vhr1 (UniProt P40522); experiment: PBM E-score (8-mer binding enrichment) (E-score (-0.5 to 0.5)); higher = stronger / more preferred TF binding; settings: protein concentration: 200 nM; construct: GST-full length
T1 sequence: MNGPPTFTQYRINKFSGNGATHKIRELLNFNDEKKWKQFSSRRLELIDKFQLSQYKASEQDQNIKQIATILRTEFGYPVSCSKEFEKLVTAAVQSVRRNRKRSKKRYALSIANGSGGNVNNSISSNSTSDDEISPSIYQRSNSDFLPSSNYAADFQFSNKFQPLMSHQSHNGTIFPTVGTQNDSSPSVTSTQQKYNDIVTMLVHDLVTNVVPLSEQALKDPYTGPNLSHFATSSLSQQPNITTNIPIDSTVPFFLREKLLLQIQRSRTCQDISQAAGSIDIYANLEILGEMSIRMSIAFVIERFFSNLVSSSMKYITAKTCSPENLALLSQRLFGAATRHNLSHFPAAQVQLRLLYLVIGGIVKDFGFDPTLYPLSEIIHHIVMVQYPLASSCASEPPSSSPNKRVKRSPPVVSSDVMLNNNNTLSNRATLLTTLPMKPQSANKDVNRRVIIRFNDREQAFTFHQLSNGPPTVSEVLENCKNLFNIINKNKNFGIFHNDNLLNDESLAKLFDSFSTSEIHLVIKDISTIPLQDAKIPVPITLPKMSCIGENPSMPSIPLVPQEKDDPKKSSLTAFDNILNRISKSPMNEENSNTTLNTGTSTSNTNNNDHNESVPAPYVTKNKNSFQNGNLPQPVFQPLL
Method: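 Universal 'all 10-mer' protein binding microarrays (Agilent AMADID 015681) probed with GST-tagged S. cerevisiae TFs (full-length or DBD) made by in vitro transcription/translation (PURExpress), about 100-200 nM. Bound TF was detected with fluorescent anti-GST. Each ungapped 8-mer (which stands for itself and its reverse complement) is scored by the PBM enrichment score (E-score), a modified Wilcoxon-Mann-Whitney statistic from -0.5 to +0.5, computed with the Universal PBM Analysis Suite. Scale: above 0.35 generally sequence-specific binding.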

Sequence | PBM E-score
CATGAGAG | 0.147
CGATGAAA | -0.0595
CTCACGCA | 0.29
GCTTAGAA | -0.117
ATTATACA | 0.00881
AATCATAT | 0.296
AGACTCCG | 0.225
CGATTCAG | 0.12
AGTCACCG | 0.418
CAATCAGC | 0.193
CTTCTGCA | -0.194
ATGTATCA | 0.267
AGCGGCTC | -0.0971
AACCCATT | 0.0791
CCCTAGCC | -0.184
CCCGCGGA | -0.0501
AAGTCATG | 0.41
AGTCTACC | -0.0695
GAGAGTCC | -0.0872
CCGATTTC | -0.129
CCTCATGA | 0.0599
CGAGTCGA | 0.224

Sequence | PBM E-score
ATTAGTCC | 0.122
CCAGTCGA | 0.0785
AGGAGACG | -0.176
CTAATGAA | 0.0817
GCCCACAC | 0.069
ACTAGAGT | 0.0036
ACGGTCAC | -0.0582
GCGCGCGA | 0.185
AGTCGCCG | 0.246
ACCAACAG | 0.046
CGCTTGTC | -0.0745
CACACAGC | 0.307
ACGGTAAT | -0.0641
AATCAGAC | 0.201
AACCCGTT | -0.0686
GGTCACAC | 0.0719
CGCCCGAC | 0.342
AATCCATT | 0.113
ATGAATCA | 0.423
GCTAGTCA | 0.284
AGACTACT | 0.216
AGCCAGTG | 0.00862

Sequence | PBM E-score
ACGACTTA | -0.0824
AGTCATCA | 0.439
AAATCACG | 0.173
CCTTCCCC | 0.0876
CGTGCTAA | -0.201
ACAATCAT | 0.231
CGTACCCA | 0.16
CTATGAAC | 0.107
GGGATTCA | 0.134
AAGCTCCA | 0.111
ATAATCAG | 0.0967
ATCTGTAC | 0.0611
ACCCATAG | 0.0609
GCTACTCA | 0.271
AGGCCCGG | -0.234
AGCTGTAC | 0.016
GTGAATGA | 0.0662
TCAAGTCA | 0.111
CGCGACTA | 0.391
ACGCGAAA | -0.0435
AGTCAGGG | 0.356
AAATCACA | 0.0215

Sequence | PBM E-score
TCGAGCCA | -0.0584
GGTGCACA | 0.0381
CCCGCCCG | 0.259
AGAGCCTC | -0.228
AGTCGCTG | 0.216
AGAGCCCT | -0.165
AGGACTAA | 0.054
AATCATAA | 0.131
AGCTCTAA | -0.127
CAAAATCC | 0.096
GAGTCGTA | 0.405
CCAGTCAA | 0.045
GCGGCCAC | 0.0847
AATTCTTC | -0.211
ATGACTAG | 0.369
CTCTTGGA | 0.0822
CGTCCTAG | -0.181
AATAGGCA | 0.0547
GGTGACGA | 0.113
ACCTATAG | -0.144

— the supplement of paper PMC3334620
